High-throughput results deposited in PubChem by National Center for Advancing Translational Sciences (NCATS).
In the library only some 0.32% were active in any assay of this set; here they are far more common.
GPT2 inh = inhibitors of human GPT2 alanine aminotransferase; Q8TD30; Recombinant GPT2, coupled pyruvate oxidase/HRP Amplex Red fluorescence; Potency, µM (doses to about 57.7 µM), for the others: at the top dose activity change, negative = inhibition, actives largely listed as inhibitors; actives 0.25% (n = 100,000); also: potency is read from the fitted curve at half-maximal effect; % is scaled to controls: 0 for no effect and ±100 for the full control effect; nearly all actives have a fitted effect of over 60% in size
Target sequence (Q8TD30 whole entry, looked up): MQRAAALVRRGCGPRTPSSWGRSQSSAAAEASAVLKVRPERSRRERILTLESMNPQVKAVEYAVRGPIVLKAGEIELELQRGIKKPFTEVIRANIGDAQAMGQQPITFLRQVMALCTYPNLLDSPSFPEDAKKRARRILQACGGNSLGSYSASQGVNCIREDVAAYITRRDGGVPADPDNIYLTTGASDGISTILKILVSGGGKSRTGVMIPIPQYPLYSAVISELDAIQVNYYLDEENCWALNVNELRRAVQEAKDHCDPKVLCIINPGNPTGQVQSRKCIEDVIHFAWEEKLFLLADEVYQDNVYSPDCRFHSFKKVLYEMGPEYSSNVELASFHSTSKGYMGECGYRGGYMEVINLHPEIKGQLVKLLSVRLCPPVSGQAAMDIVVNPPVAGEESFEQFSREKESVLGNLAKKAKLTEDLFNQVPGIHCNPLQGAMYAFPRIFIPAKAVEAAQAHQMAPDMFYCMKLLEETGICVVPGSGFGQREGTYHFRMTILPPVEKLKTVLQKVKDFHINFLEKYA
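GPT2 10ng/uL, a-KG 250uM, L-Ala 2mM, HEPES pH7.5 + 0.0001% Tween; 30 min RT. Then Amplex mix (PO/HRP/ThPP), 30 min RT dark, fluorescence. AOA 50uM used as positive control.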
HEK293 viab = reduces viability of HEK-293 SNCA reporter cells; HEK-293-SNCA-luc viability, GF-AFC fluorescence, 24 h; Potency, µM (doses to about 57.1 µM), without a hit: at the top dose activity change, negative = cytotoxicity, actives largely listed as cytotoxic; actives 0.12% (n = 150,000);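 also: potency is read from the fitted curve at half-maximal effect; 0% = DMSO-treated cells and -100% = medium-only wells without cells; nearly all actives have a fitted effect of over 30% in size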
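HEK-293-SNCA-luc cells (1500/well) plated 24 h, then exposed 24 h to a dilution series; GF-AFC added 30 min at 37C, fluorescence 405/540 nm; normalised to medium-only and DMSO wells, Hill fit.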
SNCA expr inhib = inhibitors of alpha-synuclein (SNCA) gene expression; Potency, µM (doses to about 57.2 µM), inactives show at the top dose activity change, negative = inhibition, hits mostly inhibitors; actives 0.17% (n = 140,000); HEK-293 SNCA-luciferase knock-in, luminescence, 24 h;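 also: potency is read from the fitted curve at half-maximal effect; plate controls were DMSO cells for no effect and cell-free wells for full effect; nearly all actives have a fitted effect of over 45% in size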
GPT2 inh cnf = confirmation of human GPT2 inhibitors. shares compounds with GPT2 inh. GPT2 enzyme, coupled Amplex Red pyruvate fluorescence. Potency, µM, hits mostly inhibitors. actives 90% (n = 95)
Active calls of the source: *; i = inactive; ? = inconclusive; / = no result shown; [ ] = remark or other dose. Calls follow the shape of the dose curve; as a rule, active = well fitted curve in the direction sought with a large enough effect; inconclusive = small, poorly fitted or top-dose-only effect, or another doubt; inactive = no such curve, though single readings can be large; an effect the other way counts as inactive or inconclusive.

SMILES | GPT2 inh | HEK293 viab | SNCA expr inhib | GPT2 inh cnf
COc1cccc([S+](=O)([O-])N2CCNc3cnc(Nc4ccc(N5CCOCC5)cc4)nc3C2)c1 | 1.1µM* | 0% | -4% | 1.2*
CC(C)CNC(=O)c1cc(N2CCOCC2)cc2c1OCCN2C | / | / | / | 2*
CNCCC(Oc1ccccc1C)c1ccccc1 (stereo unspecified) | 3% | 13% | 19% | /
O=C(NC1CCN(c2nccc(Nc3ccccc3Cl)n2)CC1)C1CCCC1 | -3% | 0% | -39% | /
COc1ccc(-c2ccccc2C=O)cc1 | -9%[88.5 µM] | -14%[87.6 µM] | -9%[87.6 µM] | /
COCCNC(=O)c1cn2cc(-c3ccc(C(F)(F)F)cc3)sc2n1 | -11% | -10% | 125% | /
O=C(NCc1ccccc1)c1ccc2nnc(-c3cc(C(F)(F)F)cc(C(F)(F)F)c3)n2c1 | 4% | -21% | -25% | /
COc1ccc(Nc2ccnc(N3CCCC(C(=O)NCc4cccs4)C3)n2)cc1 (stereo unspecified) | ? | -24% | -2% | /
O=C(C1CCCN(Cc2cccc(-c3ccc(F)cc3F)c2)C1)N1CCCC1 (stereo unspecified) | ? | -5% | 10% | /
O=C(c1cccs1)N1CCOc2ccc(N3CCCC3)cc2C1 | 1.3µM* | -10% | -24% | 1.4*
O=C(CNC(=O)c1cccc(-c2ccc(C(F)(F)F)cc2)c1)NCCC1CCCCC1 | i | -29% | -15% | /
Cc1ccc(Nc2ccnc(N3CC4CCC(C3)N4CC(F)(F)F)n2)cc1 | ? | -14% | -2% | /
COc1ccccc1-c1cccc(CN2CCC(NC(=O)c3ccc(C(F)(F)F)cc3)CC2)c1 | -6% | -24% | 3% | /
O=C(NC1CCCCC1)c1ccc2nnc(-c3cccc(C(F)(F)F)c3)n2c1 | ? | -24% | -15% | /
CNC(=O)c1cc(Nc2cccc(N(C)C)c2)cc2c1OCCN2Cc1cccnc1 | ? | 7%[87.6 µM] | 6%[87.6 µM] | 3.5*
CC(C)Oc1ccc(CNC(=O)c2ccc(Cn3ccn4nc5c(c4c3=O)CCCC5)cc2)cc1 | -16% | -7% | -23% | /
CCOC(=O)[C@H](CCc1ccccc1)N[C@@H](C)C(=O)N1CCC[C@H]1C(=O)O | 4% | 4%[23.9 µM] | 16%[25.6 µM] | /
OCC1CN(c2ncccn2)CC12CCN(Cc1cccc3[nH]ccc13)CC2 (stereo unspecified) | i | -1% | 37% | /
CCCCN(C)C(=O)CSc1nc2ccccc2nc1Cc1ccc(C)cc1 | / | ? | 14µM* | /
Cc1ccc(CN2CC(Oc3ccccc3C(=O)N3CCOCC3)C2)cc1C | 1% | ? | -5% | /
Cc1cc2c(N3CCCC3)nc(N3CCCC3)nc2n1C | ? | ? | / | ?
Fc1ccccc1CN1CCNc2cnc(Nc3ccccc3)cc2C1 | -84%[88.5 µM] | -25%[87.6 µM] | ? | /
Cc1ccccc1S(=O)(=O)N1CCCC(CCC(=O)Nc2cccc(Cl)c2)C1 (stereo unspecified) | -22% | ? | ? | /
COc1cccc(-c2cn3cc(C(=O)NCC4CC4)nc3s2)c1 | i | -9%[87.6 µM] | 102%[87.6 µM] | /
COc1ccc(Nc2cc3c(cn2)NCCN(Cc2ccccc2)C3)cc1 | ? | ? | ? | 5.6*
SMILES | GPT2 inh | HEK293 viab | SNCA expr inhib | GPT2 inh cnf
O=C1CCN(CC(O)Cc2ccccc2)c2ccccc2CCN1C/C=C/c1ccccc1 (stereo unspecified) | ? | -2%[23.9 µM] | 5%[25.6 µM] | /
O=C(NCCc1ccccc1F)c1ccc2nnc(-c3cc[nH]c3)n2c1 | i | -22%[87.6 µM] | -17%[87.6 µM] | /
CN1CCOc2c(C(=O)N3CC[S+](=O)([O-])CC3)cc(N3CCOCC3)cc21 | / | / | / | 2*
COc1ccc(CN2CCNc3cnc(Nc4ccccc4)cc3C2)cn1 | ? | -9%[87.6 µM] | -5%[87.6 µM] | 3.1*
c1ccc(Nc2cc3c(cn2)NCCN(Cc2ccsc2)C3)cc1 | ? | -14%[87.6 µM] | 0%[87.6 µM] | 2.5*
Cc1cc2c(s1)Nc1ccccc1N=C2N1CCN(C)CC1 | ? | -29% | 0% | 8.6*
CC1=C(C)C(=O)OC(C(C)C2CCC3C4C5OC5C5(O)CC(OC6OC(CO)C(OC7OC(C)C(O)C(O)C7O)C(O)C6O)CC(O)C5(C)C4CCC23C)C1 (stereo unspecified) | i | 8%[23.9 µM] | / | /
COCCN1CCNc2cc(Nc3ccc(N4CCOCC4)cc3)ncc2C1 | ? | 6%[87.6 µM] | 20%[87.6 µM] | 5.6*
CCSc1ncc(Cl)c(C(=O)Nc2ccc(S(=O)(=O)N(C)c3ccccc3)cc2)n1 | / | 22% | ? | /
COc1ccc(CN2C[C@H](COCc3ccccc3)Oc3ccncc3[S+]2(=O)[O-])cc1 | i | -15%[23.9 µM] | -13%[25.6 µM] | /
O=C(NCc1cccc(F)c1)C1CCCCN1Cc1ccc(-c2ccsc2)cc1 (stereo unspecified) | -14% | -17% | ? | /
